In PubChem BioAssay (NCATS):
Inconclusive results are not listed. The source holds several records for some structures; these can differ, active in one and inactive in another. Activity calls are given as the source filed them. Unless noted, the call rests on the fitted dose curve; in most records, active means well fitted curve in the direction sought with a large enough effect; inconclusive means small, poorly fitted or top-dose-only effect, or another doubt; inactive means no such curve, though single readings can be large; an effect the other way counts as inactive or inconclusive.

How the values were obtained:
[1] = Cytometry Cell-Based qHTS for Inhibitors of the mTORC1 Signaling Pathway in MEF cells (AID 2668);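 further: Tsc2-/- p53-/- mouse embryonic fibroblasts stably re-expressing wild-type Tsc2; percent cells positive for phospho-rpS6 Ser235/236 relative to propidium iodide stain; series mostly up to about 38 µM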
Method in brief: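 Tsc2-/-, p53-/- MEFs re-expressing WT Tsc2; cpd 24 hrs, 37 degree Celsius; PFA fix, Alexa-488 p-rpS6 (Ser235/236) Ab 2 hrs RT, PI counterstain; Acumen 488nm scan; p-S6/PI ratio → % positive cells; PI count = viability.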

[2] = Validation screen for small molecules that induce DNA re-replication in MCF 10A normal breast cells (AID 463097); further: nearly all actives have a fitted effect of over 60% in size
Method in brief: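 Image-based qHTS: normal breast cells are incubated with compound for 48 hr, stained with Hoechst, and scanned for total nuclear fluorescence. Compounds raising the fraction of nuclei with elevated DNA content count as re-replication inducers.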

[3] = target: Ubiquitin carboxyl-terminal hydrolase 2 (Homo sapiens) (UniProt O75604); assay: qHTS Validation Assay for Inhibitors of Ubiquitin-specific Protease USP2a Using CHOP2 as the Reporter (AID 463106)
Method in brief: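 USP2 core (10 nM final) was preincubated with compound 30 min at RT in pH 8.0 Tris/CaCl2/beta-ME/CHAPS buffer. Ub-CHOP2 and reporter substrate (25 nM final each) were then added, with fluorescence (Ex 485/Em 531) read after 60 min. Data were normalized to NEM full inhibition and fitted to concentration-response curves.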

[4] = target: DNA polymerase III PolC-type (Bacillus subtilis (strain 168)) (UniProt P13267); assay: qHTS Validation Assay for the Inhibitors of DNA Replication in Gram-Positive Bacteria (AID 485295);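 further: reconstituted holoenzyme with PolC plus beta clamp SSB and primase; PicoGreen fluorescence of double-stranded DNA made on primed circular M13 template; series mostly up to about 57 µM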
Method in brief: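 First, compound is mixed with the reconstituted replication complex and held at room temperature. Next, circular single-stranded M13Gori with nucleotides starts synthesis. Finally, PicoGreen in EDTA halts the reaction and stains double-stranded product for fluorescence reading.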

[5] = target: Tumor susceptibility gene 101 protein (Homo sapiens) (UniProt Q99816); assay: qHTS Validation Assay for Iinhibitors of HIV-1 Budding by Blocking the Interaction of PTAP/TSG101 (AID 485342; calls by dose curve)
Method in brief: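 Binding of a FITC-tagged PTAP-motif peptide (50 nM) to the Tsg101 binding domain (10 uM) is monitored by fluorescence polarization. Compounds are pin-delivered before peptide addition, and incubation runs 20 min at room temperature.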

[6] = qHTS Validation Assay to Find Inhibitors of Chronic Active B-Cell Receptor Signaling (AID 485345; active means well fitted curve in the direction sought with a large enough effect in the main read-out, with a control signal flat, not every such curve was filed as active)
Method in brief: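 TMD8 ABC-DLBCL cells stably carrying doxycycline-inducible IkappaBalpha–green luciferase fusion plus unfused red luciferase; compounds 46 uM to 3 nM, 4 h at 37C with doxycycline. Corrected green/red luminescence ratio normalized to 10 uM MG-132 and basal cell wells; curves fitted.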

[7] = target: Beta-2 adrenergic receptor (Homo sapiens) (UniProt P07550); assay: qHTS validation assay of beta-arrestin-biased ligands of beta2-adrenergic receptor (AID 485366)
Method in brief: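 Luminescence from a tTA-responsive luciferase, induced when recombinant beta-arrestin is recruited to recombinant beta2-AR, served as the agonism signal. Cells were exposed to compound for 18 hr at 37 degrees C; titrations spanned up to 46 microM.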

[8] = target: ATP-dependent 6-phosphofructokinase (Trypanosoma brucei brucei) (UniProt O15648); assay: qHTS Validation Assay to Find Inhibitors of T. brucei phosphofructokinase (AID 485368); further: potency means the concentration at half of the fitted maximal effect
Method in brief: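 Activity was normalized between 1x (1.25 nM) PFK wells as no inhibition and enzyme-free wells as full inhibition, from luminescence after ADP-Glo detection of ADP made from 0.5 mM F6P and 0.1 mM ATP over 45 min.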

[9] = Quantitative high throughput screen for delayed death inhibitors of the malarial parasite plastid, 96 hour incubation (AID 488745); further: series mostly up to about 29 µM; nearly all actives have a fitted effect of over 70% in size
Method in brief: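 Luciferase-expressing P. falciparum in erythrocytes (2% hematocrit, 0.1% parasitemia) incubated with compound for 96 h at 37 C, 5% CO2, in RPMI 1640 with 0.5% Albumax. Growth inhibition read as decreased luminescence.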

[10] = Quantitative high throughput screen for delayed death inhibitors of the malarial parasite plastid, 48 hour incubation (AID 488752); further: nearly all actives have a fitted effect of over 65% in size
Method in brief: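 Erythrocytes infected with firefly luciferase-expressing P. falciparum (2% hematocrit, 0.1% parasitemia) cultured with compound for 48 h at 37 C, 5% CO2, in RPMI 1640/0.5% Albumax. Growth inhibition read as loss of luminescence.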

[11] = target: Thioredoxin reductase 1, cytoplasmic (Rattus norvegicus) (UniProt O89049); assay: qHTS Assay for Substrates of Mammalian Selenoprotein Thioredoxin Reductase 1 (TrxR1) (AID 488772);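 further: NADPH fluorescence in the first read after selenite addition and not the 8 min delta; series mostly up to about 57 µM; a drop in NADPH fluorescence below the no-compound background marks a TrxR1 substrate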
Method in brief: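 Quantitative HTS in Tris-HCl buffer at pH 7.5 with EDTA and Tween-20, using rat TrxR1, 400 uM NADPH and 400 uM selenite (final). A fall in initial NADPH fluorescence relative to background marked substrate behaviour.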

[12] = target: Thioredoxin reductase 1, cytoplasmic (Rattus norvegicus) (UniProt O89049); assay: qHTS Assay for Inhibitors of Mammalian Selenoprotein Thioredoxin Reductase 1 (TrxR1) (AID 488773); conditions: Potency: inhibition;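 further: drop in NADPH fluorescence over an 8 min run after selenite addition; series mostly up to about 57 µM; nearly all actives have a fitted effect of over 40% in size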
Method in brief: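 Steps: enzyme (90 nM) plus NADPH (400 uM final), 5 min at ~22 deg C; compound added, 15 min; selenite (400 uM final) added; fluorescence followed for 8 min. Concentration-response curves derived from the normalized delta values.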

[13] = target: Flap endonuclease 1 (Homo sapiens) (UniProt P39748); assay: qHTS Validation Assay for the Inhibitors of Human Flap endonuclease 1 (FEN1) (AID 488816)
Method in brief: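 Human FEN1 (10 nM) preincubated 15 min at room temperature with compounds, then flap DNA substrate added at 50 nM final. Fluorescence read at 0 and 15 min; concentration-response fitted with four-parameter Hill equation.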

[14] = target: Chromobox protein homolog 1 (Homo sapiens) (UniProt P83916); assay: qHTS Validation Assay for Inhibitors of HP1-beta Chromodomain Interactions with Methylated Histone Tails (AID 488953);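 further: loss of AlphaScreen luminescence from HP1-beta binding biotinylated H3K9me3 peptide; series mostly up to about 110 µM; nearly all actives have a fitted effect of over 50% in size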
Method in brief: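 HP1-beta (50 nM) preformed 30 min with biotinylated H3(1-18)K9me3 peptide (50 nM) in PBS pH 7.4, 0.01% Tween-20. Compounds added for 30 min at room temperature. Complex disruption read by AlphaScreen with streptavidin donor/nickel chelate acceptor beads (10 ug/mL each).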

[15] = target: Methanococcus maripaludis chaperonin (MmCpn) (UniProt Q6LX38); assay: High-Throughput Screening for Modulators of Cytosolic Chaperonin Activity: MmCpn Primary Screen (AID 488978);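 further: 50 nM MmCpn enzyme hydrolysing 30 µM ATP at 37 °C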
Method in brief: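 Steps: chaperonin 50 nM final; add compound, 5 min RT; start with ATP, 30 uM final; hold 10 min at 37C; add ADP Transcreener HTRF reagent, 5 min; read ex 320, em 590 and 665 nm.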

[16] = target: Thyrotropin receptor (Homo sapiens) (UniProt P16473); assay: qHTS Assay for Antagonists of the Thyroid Stimulating Hormone Receptor (AID 488980); further: series mostly up to about 58 µM
Method in brief: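 Readout is cAMP by HTRF competition between cellular cAMP and cAMP-d2 for a cryptate-labelled antibody. Antagonism was assessed in TSHR-transfected HEK293 cells stimulated with 4 nM TSH (EC80, final) in the presence of RO 20-1724.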

[17] = target: D(1A) dopamine receptor (Homo sapiens) (UniProt P21728); assay: HTS Assay for Allosteric Agonists of the Human D1 Dopamine Receptor: Primary Screen for Agonists (AID 488981)
Method in brief: (§1)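 Tetracycline-induced HEK293 Trex D1 cells with forced coupling to calcium, loaded with no-wash calcium dye; kinetic fluorescence read 180 s after compound addition for agonism, then a further 180 s after an EC20 dopamine challenge for potentiation.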

[18] = target: D(1A) dopamine receptor (Homo sapiens) (UniProt P21728); assay: HTS Assay for Allosteric Agonists of the Human D1 Dopamine Receptor: Primary Screen for Potentiators (AID 488982)
Method in brief: as §1

[19] = target: M-phase phosphoprotein 8 (Homo sapiens) (UniProt Q99549); assay: qHTS Validation Assay for Inhibitors for MPP8 Chromodomain Interactions with Methylated Histone Tails (AID 488949); further: nearly all actives have a fitted effect of over 55% in size; further: potency means the concentration at half of the fitted maximal effect
Method in brief: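 50 nM MPP8 + 50 nM b-H3K9me3 peptide, PBS pH 7.4/0.01% Tween-20, 30 min RT; + cpd 30 min RT; + AlphaScreen donor/Ni-chelate acceptor beads 10 ug/mL final, 30 min dark; luminescence read.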

[20] = target: Transient receptor potential cation channel subfamily V member 1 (Homo sapiens) (UniProt Q8NER1); assay: HTS Assay for Compounds that Act as Enhancers of the Vanilloid Receptor 1 (AID 488979)
Method in brief: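 TRPV1 cells loaded with Fluo-8 calcium dye; compound added and Ca2+ signal (ex 480/em 520 nm) followed 3 min, then capsaicin at EC20 added and read 2 more min to detect enhancement.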

Measured: Potency

Chain of ATP-dependent 6-phosphofructokinase (Trypanosoma brucei brucei) (O15648 whole entry, looked up): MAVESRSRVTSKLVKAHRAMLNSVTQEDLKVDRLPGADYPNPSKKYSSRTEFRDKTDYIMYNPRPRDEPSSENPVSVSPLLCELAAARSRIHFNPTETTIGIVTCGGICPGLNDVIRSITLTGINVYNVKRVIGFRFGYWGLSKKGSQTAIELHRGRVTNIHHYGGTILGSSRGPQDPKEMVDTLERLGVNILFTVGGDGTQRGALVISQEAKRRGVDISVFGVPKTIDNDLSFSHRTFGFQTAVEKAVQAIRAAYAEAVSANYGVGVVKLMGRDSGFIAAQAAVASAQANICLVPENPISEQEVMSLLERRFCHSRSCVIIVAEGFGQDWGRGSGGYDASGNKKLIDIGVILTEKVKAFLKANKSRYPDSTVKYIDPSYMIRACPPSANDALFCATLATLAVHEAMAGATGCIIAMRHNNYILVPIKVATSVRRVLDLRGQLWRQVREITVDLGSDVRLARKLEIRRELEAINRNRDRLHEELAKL
Chain of Transient receptor potential cation channel subfamily V member 1 (Homo sapiens) (Q8NER1 whole entry, looked up): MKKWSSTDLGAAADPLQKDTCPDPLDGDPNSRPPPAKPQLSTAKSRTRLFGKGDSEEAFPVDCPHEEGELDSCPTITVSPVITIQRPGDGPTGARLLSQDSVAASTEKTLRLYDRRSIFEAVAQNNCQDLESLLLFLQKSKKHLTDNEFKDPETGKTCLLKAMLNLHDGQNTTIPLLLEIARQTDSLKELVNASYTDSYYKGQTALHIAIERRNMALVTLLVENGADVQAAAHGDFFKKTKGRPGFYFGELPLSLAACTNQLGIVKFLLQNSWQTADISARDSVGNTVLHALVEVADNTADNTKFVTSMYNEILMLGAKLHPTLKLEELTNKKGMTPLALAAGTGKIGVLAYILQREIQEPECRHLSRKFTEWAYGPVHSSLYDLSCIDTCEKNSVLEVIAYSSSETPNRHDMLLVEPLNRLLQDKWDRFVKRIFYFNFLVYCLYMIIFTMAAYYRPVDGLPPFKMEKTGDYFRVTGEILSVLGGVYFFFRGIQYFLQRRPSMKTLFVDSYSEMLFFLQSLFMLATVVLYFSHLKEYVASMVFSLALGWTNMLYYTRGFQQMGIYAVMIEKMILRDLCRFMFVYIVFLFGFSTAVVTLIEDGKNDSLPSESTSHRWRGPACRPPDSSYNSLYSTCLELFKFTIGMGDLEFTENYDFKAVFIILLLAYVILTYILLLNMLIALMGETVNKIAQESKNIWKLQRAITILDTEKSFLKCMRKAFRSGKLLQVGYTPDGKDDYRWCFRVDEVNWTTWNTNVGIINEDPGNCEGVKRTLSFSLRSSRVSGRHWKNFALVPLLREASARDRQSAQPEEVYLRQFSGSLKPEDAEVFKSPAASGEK
Chain of Ubiquitin carboxyl-terminal hydrolase 2 (Homo sapiens) (O75604 whole entry, looked up): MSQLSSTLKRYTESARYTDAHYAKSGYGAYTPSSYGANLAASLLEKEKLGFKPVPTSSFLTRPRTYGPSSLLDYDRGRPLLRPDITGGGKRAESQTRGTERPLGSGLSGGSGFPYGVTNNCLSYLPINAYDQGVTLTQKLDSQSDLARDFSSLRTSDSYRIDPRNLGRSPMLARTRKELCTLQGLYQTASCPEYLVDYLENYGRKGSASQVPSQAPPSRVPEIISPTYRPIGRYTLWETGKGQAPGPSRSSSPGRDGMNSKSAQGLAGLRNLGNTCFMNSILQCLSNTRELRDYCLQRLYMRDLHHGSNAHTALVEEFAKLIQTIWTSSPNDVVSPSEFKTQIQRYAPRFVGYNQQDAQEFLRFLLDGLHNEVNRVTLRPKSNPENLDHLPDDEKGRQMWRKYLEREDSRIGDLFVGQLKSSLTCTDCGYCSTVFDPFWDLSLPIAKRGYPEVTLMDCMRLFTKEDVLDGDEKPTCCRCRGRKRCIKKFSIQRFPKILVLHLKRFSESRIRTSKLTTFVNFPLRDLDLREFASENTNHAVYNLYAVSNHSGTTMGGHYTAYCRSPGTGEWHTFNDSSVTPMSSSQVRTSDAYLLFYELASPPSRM
Chain of Methanococcus maripaludis chaperonin (MmCpn) (Q6LX38 1-543): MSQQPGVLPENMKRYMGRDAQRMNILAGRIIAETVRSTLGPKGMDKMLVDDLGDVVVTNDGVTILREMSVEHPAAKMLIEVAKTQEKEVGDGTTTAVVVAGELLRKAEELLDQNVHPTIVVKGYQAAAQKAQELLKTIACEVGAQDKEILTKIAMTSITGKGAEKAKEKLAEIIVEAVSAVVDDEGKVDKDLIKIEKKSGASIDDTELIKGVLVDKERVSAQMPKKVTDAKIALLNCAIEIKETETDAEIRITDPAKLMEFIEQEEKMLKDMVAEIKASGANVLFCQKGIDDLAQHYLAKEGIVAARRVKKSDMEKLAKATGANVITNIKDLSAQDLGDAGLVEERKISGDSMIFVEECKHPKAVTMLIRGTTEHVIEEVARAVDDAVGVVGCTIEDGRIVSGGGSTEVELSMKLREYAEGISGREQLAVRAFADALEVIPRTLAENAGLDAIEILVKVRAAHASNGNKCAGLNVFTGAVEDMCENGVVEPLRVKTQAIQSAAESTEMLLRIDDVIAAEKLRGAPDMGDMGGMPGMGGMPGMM
Chain of Thyrotropin receptor (Homo sapiens) (P16473 whole entry, looked up): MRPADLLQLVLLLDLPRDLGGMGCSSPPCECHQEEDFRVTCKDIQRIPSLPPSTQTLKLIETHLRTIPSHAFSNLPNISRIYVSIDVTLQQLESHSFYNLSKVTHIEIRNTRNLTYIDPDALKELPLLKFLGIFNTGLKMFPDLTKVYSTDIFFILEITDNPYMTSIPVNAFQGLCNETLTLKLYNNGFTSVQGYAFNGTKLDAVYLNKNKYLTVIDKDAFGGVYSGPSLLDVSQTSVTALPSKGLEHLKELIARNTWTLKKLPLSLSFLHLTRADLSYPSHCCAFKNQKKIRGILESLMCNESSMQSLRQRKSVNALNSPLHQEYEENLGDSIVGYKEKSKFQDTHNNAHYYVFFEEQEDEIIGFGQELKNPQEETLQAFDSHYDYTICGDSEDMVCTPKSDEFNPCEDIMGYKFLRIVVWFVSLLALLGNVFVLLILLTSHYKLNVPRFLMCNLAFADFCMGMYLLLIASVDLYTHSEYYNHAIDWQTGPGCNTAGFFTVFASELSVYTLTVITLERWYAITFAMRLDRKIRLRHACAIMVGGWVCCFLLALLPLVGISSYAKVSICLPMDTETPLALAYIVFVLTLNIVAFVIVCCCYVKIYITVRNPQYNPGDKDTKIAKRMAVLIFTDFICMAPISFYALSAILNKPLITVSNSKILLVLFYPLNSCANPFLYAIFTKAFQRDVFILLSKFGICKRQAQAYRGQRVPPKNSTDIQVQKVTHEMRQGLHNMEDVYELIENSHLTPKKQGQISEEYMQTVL
Chain of Tumor susceptibility gene 101 protein (Homo sapiens) (Q99816 whole entry, looked up, the tested form may be a part): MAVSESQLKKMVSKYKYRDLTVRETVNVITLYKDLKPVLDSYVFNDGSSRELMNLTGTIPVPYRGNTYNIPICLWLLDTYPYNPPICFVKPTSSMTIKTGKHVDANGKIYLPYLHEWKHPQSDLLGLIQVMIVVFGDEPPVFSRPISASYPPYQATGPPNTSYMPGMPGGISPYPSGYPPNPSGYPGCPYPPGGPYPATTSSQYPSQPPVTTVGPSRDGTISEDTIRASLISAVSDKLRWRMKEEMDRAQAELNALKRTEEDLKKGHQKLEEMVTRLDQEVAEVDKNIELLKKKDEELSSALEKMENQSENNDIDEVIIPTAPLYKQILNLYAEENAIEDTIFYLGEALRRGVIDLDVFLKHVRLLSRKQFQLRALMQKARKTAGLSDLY
Chain of Beta-2 adrenergic receptor (Homo sapiens) (P07550 whole entry, looked up): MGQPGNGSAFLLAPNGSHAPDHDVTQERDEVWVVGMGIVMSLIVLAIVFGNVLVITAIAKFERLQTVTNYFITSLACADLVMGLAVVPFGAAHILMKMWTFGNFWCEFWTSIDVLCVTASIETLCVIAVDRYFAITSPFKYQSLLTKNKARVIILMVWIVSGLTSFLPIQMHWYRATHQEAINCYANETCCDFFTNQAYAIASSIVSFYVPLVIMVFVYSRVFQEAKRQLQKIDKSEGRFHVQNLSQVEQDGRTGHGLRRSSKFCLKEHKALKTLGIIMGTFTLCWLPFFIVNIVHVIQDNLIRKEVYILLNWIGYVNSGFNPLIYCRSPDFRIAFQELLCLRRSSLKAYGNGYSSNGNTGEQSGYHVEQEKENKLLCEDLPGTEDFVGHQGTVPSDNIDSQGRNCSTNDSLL
Chain of D(1A) dopamine receptor (Homo sapiens) (P21728 whole entry, looked up): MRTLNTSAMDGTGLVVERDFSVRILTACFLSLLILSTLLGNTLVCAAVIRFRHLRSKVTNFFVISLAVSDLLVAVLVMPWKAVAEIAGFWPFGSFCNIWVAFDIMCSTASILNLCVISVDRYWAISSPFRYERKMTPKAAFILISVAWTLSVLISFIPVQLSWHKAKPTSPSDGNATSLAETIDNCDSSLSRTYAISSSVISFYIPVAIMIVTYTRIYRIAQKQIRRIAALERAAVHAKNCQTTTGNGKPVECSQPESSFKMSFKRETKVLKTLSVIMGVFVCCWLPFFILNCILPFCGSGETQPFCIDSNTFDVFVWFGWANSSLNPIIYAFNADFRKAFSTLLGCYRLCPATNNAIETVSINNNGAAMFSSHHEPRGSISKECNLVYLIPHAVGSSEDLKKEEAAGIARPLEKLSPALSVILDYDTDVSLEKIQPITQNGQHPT
Chain of Chromobox protein homolog 1 (Homo sapiens) (P83916 whole entry, looked up): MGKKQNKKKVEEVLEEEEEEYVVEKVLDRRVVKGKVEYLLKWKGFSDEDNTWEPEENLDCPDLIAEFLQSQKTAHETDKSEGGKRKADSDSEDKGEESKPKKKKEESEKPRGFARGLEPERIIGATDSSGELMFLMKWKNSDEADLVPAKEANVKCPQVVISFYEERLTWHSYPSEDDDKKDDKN

CCC1(c2ccccc2)C(=O)NCNC1=O
not listed: [19] | [20]
inactive: all other assays above

CC(C)C(=O)Nc1ccc([N+](=O)[O-])c(C(F)(F)F)c1
not listed: [14] | [18] | [19] | [20]
inactive: all other assays above

NCCS(=O)(=O)O
not listed: [16] | [19] | [20]
inactive: all other assays above

Cc1cc(C(C)(C)C)c(O)c(C)c1CC1=NCCN1
not listed: [15] | [16]
inactive: all other assays above

NC(=O)NO
not listed: [11] | [16] | [20]
inactive: all other assays above

CCc1cccc2c3c([nH]c12)C(CC)(CC(=O)O)OCC3 (stereo not given)
not listed: [8]
inactive: all other assays above

CCC1(C)CC(=O)NC1=O (stereo not given)
not listed: [16] | [19]
inactive: all other assays above

CCOC(=O)C(C)(C)Oc1ccc(Cl)cc1
not listed: [8] | [19]
inactive: all other assays above

CN1CCC(=C2c3ccccc3CC(=O)c3sccc32)CC1
not listed: [8] | [14] | [17] | [19] | [20]
inactive: all other assays above

CN1CCN(C2=Nc3cc(Cl)ccc3Nc3ccccc32)CC1
inactive: [1] | [2] | [3] | [4] | [5] | [6] | [7] | [8] | [12] | [15]

CCOC(=O)c1ncn2c1CN(C)C(=O)c1cc(F)ccc1-2
not listed: [10] | [11] | [13] | [16] | [20]
inactive: all other assays above

CC1COc2c(N3CCN(C)CC3)c(F)cc3c(=O)c(C(=O)O)cn1c23 (stereo not given)
not listed: [13] | [16] | [17] | [20]
inactive: all other assays above

Nc1nnc(-c2cccc(Cl)c2Cl)c(N)n1
not listed: [11] | [16] | [17] | [18]
inactive: all other assays above

NCCCCCC(=O)O
not listed: [14] | [16] | [20]
inactive: all other assays above

O=C(C1CCCCC1)N1CC(=O)N2CCc3ccccc3C2C1 (stereo not given)
not listed: [8] | [16] | [17] | [20]
inactive: all other assays above

COc1nc(C)nc(Cl)c1NC1=NCCN1
not listed: [20]
inactive: all other assays above

NC12CC3CC(CC(C3)C1)C2
not listed: [8] | [13] | [16] | [20]
inactive: all other assays above

Cc1cnc(C(=O)NCCc2ccc(S(=O)(=O)NC(=O)NC3CCCCC3)cc2)cn1
not listed: [14] | [16] | [19]
inactive: all other assays above

Cc1cc(C(C)(C)C)cc(C)c1CC1=NCCN1
not listed: [12] | [16] | [17] | [19] | [20]
inactive: all other assays above

CC(C(=O)O)c1cccc(C(=O)c2ccccc2)c1 (stereo not given)
not listed: [8] | [13] | [17] | [20]
inactive: all other assays above

CN(Cc1cnc2nc(N)nc(N)c2n1)c1ccc(C(=O)N[C@@H](CCC(=O)O)C(=O)O)cc1
active: [8] 37.9 µM
not listed: [14] | [16] | [17] | [19] | [20]
inactive: all other assays above

COc1ccc2[nH]cc(CCNC(C)=O)c2c1
not listed: [8] | [16] | [20]
inactive: all other assays above

NCCc1cnc[nH]1
not listed: [11]
inactive: all other assays above

CC(C)(Oc1ccc(C2CC2(Cl)Cl)cc1)C(=O)O (stereo not given)
39.8 µM (active) and inactive: [19]
not listed: [8] | [20]
inactive: all other assays above

NS(=O)(=O)c1cc2c(cc1Cl)NCNS2(=O)=O
not listed: [8] | [16] | [17] | [19] | [20]
inactive: all other assays above

Nc1ccn([C@H]2CC[C@@H](CO)O2)c(=O)n1
not listed: [12] | [19]
inactive: all other assays above

CN(C)c1nc(N(C)C)nc(N(C)C)n1
not listed: [9] | [17] | [19]
inactive: all other assays above

Nc1nc2c(ncn2COC(CO)CO)c(=O)[nH]1
not listed: [13] | [16] | [19] | [20]
inactive: all other assays above

Cc1ccccc1N1C(=O)c2cc(S(N)(=O)=O)c(Cl)cc2NC1C (stereo not given)
not listed: [14] | [16] | [20]
inactive: all other assays above

Cn1c(=O)c2c(ncn2C)n(C)c1=O
not listed: [8] | [13] | [16] | [19] | [20]
inactive: all other assays above

NC(=O)OCC(COC(N)=O)c1ccccc1
not listed: [16]
inactive: all other assays above
